# Measurements reported in publication PMC7862700, “An all-to-all approach to the identification of sequence-specific readers for epigenetic DNA modifications on cytosine”.
# Legend:
# Test in all cases: DAPPL (digital affinity profiling via proximity ligation, sequencing); 10 mM Tris-HCl pH 7.5, 50 mM NaCl, 1 mM DTT, 4% glycerol, room temperature, 30 min; GST-TFs on glutathione beads, 16-mer random dsDNA library, 0.1% formaldehyde crosslink after washing; high values mean tight binding
# Details in all cases: protein: recombinant; tags: N-terminal GST; dsDNA, one strand shown
# FLI1 = target: T1, FLI1 (Homo sapiens, UniProt Q01543 1-452)
# T1 sequence: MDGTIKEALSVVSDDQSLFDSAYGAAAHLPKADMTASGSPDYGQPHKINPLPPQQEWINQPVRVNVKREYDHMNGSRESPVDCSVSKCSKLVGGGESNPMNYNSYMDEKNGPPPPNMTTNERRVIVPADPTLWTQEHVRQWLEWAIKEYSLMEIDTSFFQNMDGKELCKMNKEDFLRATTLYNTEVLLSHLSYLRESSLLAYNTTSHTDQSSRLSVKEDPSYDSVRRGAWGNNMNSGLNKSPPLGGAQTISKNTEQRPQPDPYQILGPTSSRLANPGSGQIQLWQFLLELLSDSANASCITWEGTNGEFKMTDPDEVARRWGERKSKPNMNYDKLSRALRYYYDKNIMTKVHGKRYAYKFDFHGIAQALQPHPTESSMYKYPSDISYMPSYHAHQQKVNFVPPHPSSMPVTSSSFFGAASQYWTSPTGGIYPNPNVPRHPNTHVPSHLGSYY
# Method in brief: (§1)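 Sequencing on an Illumina NextSeq500 followed washing, crosslinking with 0.1% formaldehyde, proximity ligation (BsaI/T4 ligase, 1 h, 37 °C) and PCR amplification of pools that had been incubated for 30 min at room temperature with 200 nmole of a random double-stranded 16-mer DNA library in Tris/NaCl/DTT/glycerol buffer. Each pool held DNA-barcoded human transcription factors, expressed in yeast as GST fusions and captured on glutathione beads, plus a tag-only sample. Binding signal is a hexamer's read frequency for a factor divided by its frequency in the tag-only sample.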
# ELK1 = target: T2, ELK1 (Homo sapiens, UniProt P19419 1-428)
# T2 sequence: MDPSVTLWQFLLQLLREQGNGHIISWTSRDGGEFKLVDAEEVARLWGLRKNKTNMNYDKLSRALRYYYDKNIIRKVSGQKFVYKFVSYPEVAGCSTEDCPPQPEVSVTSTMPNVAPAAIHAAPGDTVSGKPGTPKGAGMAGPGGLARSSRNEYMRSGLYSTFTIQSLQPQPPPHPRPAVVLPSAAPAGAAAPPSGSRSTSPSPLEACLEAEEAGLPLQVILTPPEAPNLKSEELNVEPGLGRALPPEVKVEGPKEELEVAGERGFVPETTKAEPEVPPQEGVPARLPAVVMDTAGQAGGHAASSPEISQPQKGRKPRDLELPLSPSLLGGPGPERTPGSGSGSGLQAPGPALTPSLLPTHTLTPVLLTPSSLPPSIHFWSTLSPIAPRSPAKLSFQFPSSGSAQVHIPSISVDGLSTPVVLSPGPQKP
# Method in brief: as §1
# GABPA = target: T3, GABPA (Homo sapiens, UniProt Q06546 1-454)
# T3 sequence: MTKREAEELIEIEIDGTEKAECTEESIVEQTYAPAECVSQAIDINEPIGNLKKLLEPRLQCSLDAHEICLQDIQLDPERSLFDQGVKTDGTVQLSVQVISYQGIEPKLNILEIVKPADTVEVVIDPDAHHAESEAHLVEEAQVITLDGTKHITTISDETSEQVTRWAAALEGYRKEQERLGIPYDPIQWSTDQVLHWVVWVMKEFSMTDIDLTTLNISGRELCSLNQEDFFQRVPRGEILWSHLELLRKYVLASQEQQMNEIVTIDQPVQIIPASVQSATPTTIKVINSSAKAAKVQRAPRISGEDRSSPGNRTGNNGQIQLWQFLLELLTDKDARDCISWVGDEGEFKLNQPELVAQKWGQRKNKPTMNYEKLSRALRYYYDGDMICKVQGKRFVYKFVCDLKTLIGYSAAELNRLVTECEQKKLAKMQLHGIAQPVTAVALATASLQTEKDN
# Method in brief: as §1
# ERG = target: T4, ERG (Homo sapiens, UniProt P11308 1-479)
# T4 sequence: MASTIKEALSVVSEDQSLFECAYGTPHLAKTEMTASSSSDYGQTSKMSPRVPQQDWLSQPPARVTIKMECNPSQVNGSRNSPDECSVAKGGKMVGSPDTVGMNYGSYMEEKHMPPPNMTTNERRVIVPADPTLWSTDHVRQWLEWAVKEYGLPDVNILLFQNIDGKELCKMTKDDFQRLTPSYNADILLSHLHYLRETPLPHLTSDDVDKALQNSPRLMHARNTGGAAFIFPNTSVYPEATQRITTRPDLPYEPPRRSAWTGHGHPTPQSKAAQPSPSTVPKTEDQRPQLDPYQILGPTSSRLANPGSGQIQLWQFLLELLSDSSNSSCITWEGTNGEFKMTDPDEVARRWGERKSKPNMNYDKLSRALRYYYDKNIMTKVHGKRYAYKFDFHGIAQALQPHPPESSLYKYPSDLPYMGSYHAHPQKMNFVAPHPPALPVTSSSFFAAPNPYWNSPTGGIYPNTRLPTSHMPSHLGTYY
# Method in brief: as §1
# ELF1 = ELF1 (Homo sapiens, UniProt P32519 1-619)
# ELF1, sequence (P32519 whole entry): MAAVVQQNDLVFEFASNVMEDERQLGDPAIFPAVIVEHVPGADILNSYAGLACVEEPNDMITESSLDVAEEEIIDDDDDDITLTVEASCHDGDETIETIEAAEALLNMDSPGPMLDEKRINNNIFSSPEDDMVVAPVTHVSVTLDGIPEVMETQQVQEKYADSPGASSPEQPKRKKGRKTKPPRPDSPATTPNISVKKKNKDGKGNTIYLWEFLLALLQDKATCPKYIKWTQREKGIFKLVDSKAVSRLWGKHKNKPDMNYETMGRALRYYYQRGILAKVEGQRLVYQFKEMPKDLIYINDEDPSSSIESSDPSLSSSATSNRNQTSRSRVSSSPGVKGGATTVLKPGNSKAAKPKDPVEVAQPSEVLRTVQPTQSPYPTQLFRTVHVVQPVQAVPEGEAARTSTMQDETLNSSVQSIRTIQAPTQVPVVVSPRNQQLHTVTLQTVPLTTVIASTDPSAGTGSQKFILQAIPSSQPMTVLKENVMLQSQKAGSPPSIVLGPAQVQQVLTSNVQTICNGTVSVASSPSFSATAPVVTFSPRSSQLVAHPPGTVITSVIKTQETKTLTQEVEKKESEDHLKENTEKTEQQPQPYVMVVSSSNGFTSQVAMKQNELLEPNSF
# Method in brief: as §1
# EHF = target: T5, EHF (Homo sapiens, UniProt Q9NZC4 1-300)
# T5 sequence: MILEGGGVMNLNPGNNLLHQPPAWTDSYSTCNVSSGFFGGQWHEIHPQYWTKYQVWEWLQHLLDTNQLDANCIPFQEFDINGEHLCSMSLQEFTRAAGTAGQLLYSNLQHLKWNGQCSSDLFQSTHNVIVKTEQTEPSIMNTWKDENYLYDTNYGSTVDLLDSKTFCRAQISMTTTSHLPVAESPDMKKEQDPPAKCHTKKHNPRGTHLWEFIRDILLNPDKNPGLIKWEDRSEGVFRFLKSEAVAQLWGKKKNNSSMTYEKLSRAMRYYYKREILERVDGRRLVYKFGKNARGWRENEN
# Method in brief: as §1
# SPI1 = SPI1 (Homo sapiens, UniProt P17947 1-270)
# Method in brief: as §1
# SPIB = SPIB (Homo sapiens, UniProt Q01892 1-262)
# SPIB, sequence (Q01892 whole entry): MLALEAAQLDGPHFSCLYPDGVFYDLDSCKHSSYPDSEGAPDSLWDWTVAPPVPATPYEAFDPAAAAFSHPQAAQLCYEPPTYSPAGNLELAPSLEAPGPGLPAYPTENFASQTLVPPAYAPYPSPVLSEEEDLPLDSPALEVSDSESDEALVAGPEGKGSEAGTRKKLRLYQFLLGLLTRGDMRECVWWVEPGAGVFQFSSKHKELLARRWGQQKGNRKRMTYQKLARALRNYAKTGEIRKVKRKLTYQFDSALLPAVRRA
# Method in brief: as §1
# ELK3 = target: T6, ELK3 (Homo sapiens, UniProt P41970 1-407)
# T6 sequence: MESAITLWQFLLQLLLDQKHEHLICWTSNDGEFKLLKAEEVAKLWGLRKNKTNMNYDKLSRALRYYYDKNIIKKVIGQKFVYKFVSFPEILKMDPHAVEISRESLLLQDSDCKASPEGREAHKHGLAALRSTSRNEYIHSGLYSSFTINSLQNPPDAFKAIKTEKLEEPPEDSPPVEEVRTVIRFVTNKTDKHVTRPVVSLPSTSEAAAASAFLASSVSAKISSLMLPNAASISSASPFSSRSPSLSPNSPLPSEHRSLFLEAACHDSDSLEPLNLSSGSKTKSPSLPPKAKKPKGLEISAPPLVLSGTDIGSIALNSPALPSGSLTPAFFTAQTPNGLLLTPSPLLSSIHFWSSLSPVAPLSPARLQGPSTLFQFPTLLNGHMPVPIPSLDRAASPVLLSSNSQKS
# Method in brief: as §1
sequence,measurement,setting,value
TTCCTG,binding signal,FLI1,"2.3 fold enrichment (6-mer frequency, TF over GST control)"
same,binding signal,ELK1,"2.3 fold enrichment (6-mer frequency, TF over GST control)"
same,binding signal,GABPA,"2.17 fold enrichment (6-mer frequency, TF over GST control)"
same,binding signal,ERG,"2.59 fold enrichment (6-mer frequency, TF over GST control)"
same,binding signal,ELF1,"2.22 fold enrichment (6-mer frequency, TF over GST control)"
same,binding signal,EHF,"2.23 fold enrichment (6-mer frequency, TF over GST control)"
same,binding signal,SPI1,"2.64 fold enrichment (6-mer frequency, TF over GST control)"
same,binding signal,SPIB,"2.36 fold enrichment (6-mer frequency, TF over GST control)"
same,binding signal,ELK3,"2.28 fold enrichment (6-mer frequency, TF over GST control)"
